# Experimental data from the supplement of paper PMC8728848.
# Only a selection was taken, and the strongest signals are over-represented in it overall.
# Columns and labels:
# Assay in all cases: glycan array binding signal (z-score within array); higher = stronger binding
# Settings in all cases: glycan notation: IUPAC condensed, linker removed
# [1] = target: Fuc(a1-2)Gal(b1-3)GalNAc(b1-3)Gal
# In short: (§1)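 Glycan array data were curated from 3228 arrays in the Consortium for Functional Glycomics database and kept only where the protein sequence was available. Glycan names were converted to IUPAC-condensed notation, and columns mapping to the same glycan were averaged. The binding signal is a within-array Z-score, averaged across arrays of the same protein sequence at different concentrations or buffers and across linkers. Negative Z-scores can be read as non-binding.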
# [2] = target: Fuc(a1-2)Gal(b1-3)GalNAc(b1-3)Gal(a1-4)Gal(b1-4)Glc
# In short: as §1
# [3] = target: Fuc(a1-2)Gal(b1-3)GlcNAc(b1-3)[Gal(b1-4)GlcNAc(b1-6)]Gal(b1-4)Glc
# In short: as §1
# [4] = target: Fuc(a1-2)Gal(b1-4)[Fuc(a1-3)]GlcNAc(b1-3)GalNAc
# In short: as §1
# [5] = target: Fuc(a1-2)[Gal(a1-3)]Gal(b1-4)GlcNAc(b1-2)Man(a1-3)[Fuc(a1-2)[Gal(a1-3)]Gal(b1-4)GlcNAc(b1-2)Man(a1-6)]Man(b1-4)GlcNAc(b1-4)[Fuc(a1-6)]GlcNAc
# In short: as §1
# [6] = target: Fuc(a1-2)[GalNAc(a1-3)]Gal(b1-4)[Fuc(a1-3)]GlcNAc
# In short: as §1
# [7] = target: Fuc(a1-3)[Gal(b1-4)]GlcNAc(b1-2)Man(a1-3)[Fuc(a1-3)[Gal(b1-4)]GlcNAc(b1-2)Man(a1-6)]Man(b1-4)GlcNAc(b1-4)[Fuc(a1-6)]GlcNAc
# In short: as §1
# [8] = target: Fuc(a1-3)[Gal(b1-4)]GlcNAc(b1-3)Gal(b1-3)[Fuc(a1-4)]GlcNAc
# In short: as §1
# [9] = target: Fuc(a1-3)[Gal(b1-4)]GlcNAc6S
# In short: as §1
# [10] = target: Gal(a1-2)Gal
# In short: as §1
# [11] = target: Gal(a1-3)Gal(b1-3)GlcNAc
# In short: as §1
# [12] = target: Gal(a1-3)Gal(b1-3)GlcNAc(b1-3)GalNAc
# In short: as §1
# [13] = target: Gal(a1-3)Gal(b1-4)GlcNAc(b1-6)GalNAc
# In short: as §1
# [14] = target: Gal(b1-2)Gal
# In short: as §1
# [15] = target: Gal(b1-3)GalNAc(a1-3)[Fuc(a1-2)]Gal(b1-4)Glc
# In short: as §1
# [16] = target: Gal(b1-3)GalNAc(b1-3)Gal(a1-4)Gal(b1-4)Glc
# In short: as §1
# [17] = target: Gal(b1-3)GlcNAc(b1-6)[Gal(b1-3)]GalNAc
# In short: as §1
# [18] = target: Gal(b1-3)[Neu5Ac(a2-6)]GalNAc
# In short: as §1
# [19] = target: Gal(b1-4)GlcNAc(b1-2)Man
# In short: as §1
# [20] = target: Gal(b1-4)GlcNAc(b1-3)Gal(b1-4)GlcNAc(b1-2)Man(a1-3)[Gal(b1-4)GlcNAc(b1-3)Gal(b1-4)GlcNAc(b1-2)Man(a1-6)]Man(b1-4)GlcNAc(b1-4)GlcNAc
# In short: as §1
# [21] = target: Gal(b1-4)GlcNAc(b1-3)Gal(b1-4)GlcNAc(b1-3)Gal(b1-4)GlcNAc(b1-2)Man(a1-3)[Gal(b1-4)GlcNAc(b1-3)Gal(b1-4)GlcNAc(b1-3)Gal(b1-4)GlcNAc(b1-2)Man(a1-6)]Man(b1-4)GlcNAc(b1-4)GlcNAc
# In short: as §1
# [22] = target: Gal(b1-4)GlcNAc(b1-3)Gal(b1-4)GlcNAc(b1-3)Gal(b1-4)GlcNAc(b1-3)Gal(b1-4)GlcNAc(b1-3)Gal(b1-4)GlcNAc(b1-2)Man(a1-3)[Gal(b1-4)GlcNAc(b1-3)Gal(b1-4)GlcNAc(b1-3)Gal(b1-4)GlcNAc(b1-3)Gal(b1-4)GlcNAc(b1-3)Gal(b1-4)GlcNAc(b1-2)Man(a1-6)]Man(b1-4)GlcNAc(b1-4)[Fuc(a1-6)]GlcNAc
# In short: as §1
# [23] = target: Gal(b1-4)GlcNAc(b1-3)Gal(b1-4)GlcNAc(b1-3)[Gal(b1-4)GlcNAc(b1-3)Gal(b1-4)GlcNAc(b1-6)]GalNAc
# In short: as §1
# [24] = target: Gal(b1-4)GlcNAc(b1-3)Gal(b1-4)GlcNAc(b1-6)[Gal(b1-3)]GalNAc
# In short: as §1
# [25] = target: GalNAc(b1-4)GlcNAc
# In short: as §1
# [26] = target: GalNAc3S(b1-4)GlcNAc
# In short: as §1
# [27] = target: Glc(a1-4)Glc
# In short: as §1
# [28] = target: GlcA(b1-6)Gal
# In short: as §1
# [29] = target: GlcNAc(a1-4)Gal(b1-3)GlcNAc
# In short: as §1
# [30] = target: GlcNAc(a1-4)Gal(b1-4)GalNAc
# In short: as §1
# [31] = target: GlcNAc(a1-6)Gal(b1-4)GlcNAc
# In short: as §1
# [32] = target: GlcNAc(b1-2)Man(a1-3)[GlcNAc(b1-2)Man(a1-6)]Man(b1-4)GlcNAc(b1-4)GlcNAc
# In short: as §1
# [33] = target: GlcNAc(b1-3)Gal(b1-4)GlcNAc(b1-3)Gal(b1-4)GlcNAc(b1-2)Man(a1-3)[GlcNAc(b1-3)Gal(b1-4)GlcNAc(b1-3)Gal(b1-4)GlcNAc(b1-2)Man(a1-6)]Man(b1-4)GlcNAc(b1-4)GlcNAc
# In short: as §1
# [34] = target: GlcNAc(b1-3)Gal(b1-4)GlcNAc(b1-6)[GlcNAc(b1-3)Gal(b1-3)]GalNAc
# In short: as §1
# [35] = target: GlcNAc(b1-3)Gal(b1-4)GlcNAc(b1-6)[GlcNAc(b1-3)]Gal(b1-4)GlcNAc
# In short: as §1
# [36] = target: GlcNAc(b1-3)Man
# In short: as §1
# [37] = target: Kdn(a2-3)Gal(b1-3)GlcNAc
# In short: as §1
# [38] = target: Man(a1-3)[Man(a1-6)]Man(a1-6)[Man(a1-3)]Man
# In short: as §1
# [39] = target: Man(a1-3)[Man(a1-6)]Man(b1-4)GlcNAc(b1-4)GlcNAc
# In short: as §1
# [40] = target: Man(b1-4)GlcNAc
# In short: as §1
# [41] = target: Neu5Ac(a2-3)Gal
# In short: as §1
# [42] = target: Neu5Ac(a2-3)Gal(b1-3)GlcNAc6S
# In short: as §1
# [43] = target: Neu5Ac(a2-3)Gal(b1-4)GlcNAc(b1-2)Man
# In short: as §1
# [44] = target: Neu5Ac(a2-3)Gal(b1-4)GlcNAc(b1-3)Gal(b1-3)GlcNAc
# In short: as §1
# [45] = target: Neu5Ac(a2-3)Gal(b1-4)GlcNAc(b1-3)Gal(b1-4)GlcNAc(b1-2)Man(a1-3)[Neu5Ac(a2-3)Gal(b1-4)GlcNAc(b1-3)Gal(b1-4)GlcNAc(b1-2)Man(a1-6)]Man(b1-4)GlcNAc(b1-4)GlcNAc
# In short: as §1
# [46] = target: Neu5Ac(a2-3)Gal(b1-4)GlcNAc(b1-3)Gal(b1-4)GlcNAc(b1-3)Gal(b1-4)GlcNAc(b1-2)Man(a1-3)[Neu5Ac(a2-3)Gal(b1-4)GlcNAc(b1-3)Gal(b1-4)GlcNAc(b1-3)Gal(b1-4)GlcNAc(b1-2)Man(a1-6)]GalNAc
# In short: as §1
# [47] = target: Neu5Ac(a2-6)Gal(b1-4)Glc
# In short: as §1
# [48] = target: Neu5Ac(a2-6)Gal(b1-4)GlcNAc
# In short: as §1
# [49] = target: Neu5Ac(a2-6)Gal(b1-4)GlcNAc(b1-2)Man(a1-6)[Gal(b1-4)GlcNAc(b1-2)Man(a1-3)]Man(b1-4)GlcNAc(b1-4)GlcNAc
# In short: as §1
# [50] = target: Neu5Ac(a2-6)Gal(b1-4)GlcNAc(b1-3)Gal(b1-4)GlcNAc(b1-3)Gal(b1-4)GlcNAc(b1-2)Man(a1-3)[Neu5Ac(a2-6)Gal(b1-4)GlcNAc(b1-3)Gal(b1-4)GlcNAc(b1-3)Gal(b1-4)GlcNAc(b1-2)Man(a1-6)]GalNAc
# In short: as §1
# [51] = target: Neu5Gc(b2-6)Gal(b1-4)GlcNAc
# In short: as §1
binder,measurement,setting,value
Pbx1CASH domain (Cryptococcus neoformans) (protein) MDETKPLWGNPRADGISLACKDSIVERNVVYDATDGAIVLFGSAGSTVKNNHVYARTRVILGGINLVDYEPWDGDYTNVKVHHNHLYALGRYFKVGIVIGPASWSDDTESVVHSASVTDNEFSGGYWGYGIVVASAKNFEVLRNKVIWDGEQGVARFSGVPGS,glycan array binding signal (z-score),[1],1.37
same,glycan array binding signal (z-score),[2],0.581
same,glycan array binding signal (z-score),[3],0.324
same,glycan array binding signal (z-score),[4],2.39
same,glycan array binding signal (z-score),[5],-0.277
same,glycan array binding signal (z-score),[6],-0.042
same,glycan array binding signal (z-score),[7],-0.469
same,glycan array binding signal (z-score),[8],0.08
same,glycan array binding signal (z-score),[9],0.01
same,glycan array binding signal (z-score),[10],-0.625
same,glycan array binding signal (z-score),[11],-0.681
same,glycan array binding signal (z-score),[12],-0.095
same,glycan array binding signal (z-score),[13],-0.006
same,glycan array binding signal (z-score),[14],-0.215
same,glycan array binding signal (z-score),[15],0.601
same,glycan array binding signal (z-score),[16],0.926
same,glycan array binding signal (z-score),[17],1.3
same,glycan array binding signal (z-score),[18],-0.674
same,glycan array binding signal (z-score),[19],0.337
same,glycan array binding signal (z-score),[20],5.46
same,glycan array binding signal (z-score),[21],3.17
same,glycan array binding signal (z-score),[22],-0.419
same,glycan array binding signal (z-score),[23],4.67
same,glycan array binding signal (z-score),[24],2.73
same,glycan array binding signal (z-score),[25],-0.736
same,glycan array binding signal (z-score),[26],-0.852
same,glycan array binding signal (z-score),[27],-0.667
same,glycan array binding signal (z-score),[28],-0.6
same,glycan array binding signal (z-score),[29],-0.187
same,glycan array binding signal (z-score),[30],0.311
same,glycan array binding signal (z-score),[31],-0.894
same,glycan array binding signal (z-score),[32],0.233
same,glycan array binding signal (z-score),[33],4.67
same,glycan array binding signal (z-score),[34],0.647
same,glycan array binding signal (z-score),[35],1.15
same,glycan array binding signal (z-score),[36],0.12
same,glycan array binding signal (z-score),[37],-0.869
same,glycan array binding signal (z-score),[38],-0.5
same,glycan array binding signal (z-score),[39],0.022
same,glycan array binding signal (z-score),[40],-0.348
same,glycan array binding signal (z-score),[41],-0.64
same,glycan array binding signal (z-score),[42],0.698
same,glycan array binding signal (z-score),[43],2.55
same,glycan array binding signal (z-score),[44],-0.104
same,glycan array binding signal (z-score),[45],2.42
same,glycan array binding signal (z-score),[46],3.29
same,glycan array binding signal (z-score),[47],-0.412
same,glycan array binding signal (z-score),[48],-0.348
same,glycan array binding signal (z-score),[49],-0.843
same,glycan array binding signal (z-score),[50],3.13
same,glycan array binding signal (z-score),[51],2.35
